Compounds with a hit are over-represented: about 4.2% of the library has one in this group of screens.
PLK1 PBD inh – qHTS for Inhibitors of PLK1-PDB (polo-like kinase 1 - polo-box domain): Primary Screen | hit rate 2.8% among 360,000 | AID 720504, 2013 | Potency, µM, without a hit: max response, negative = inhibition, hits mostly inhibitors | Plk1 PBD binding of FITC phosphopeptide, fluorescence polarization; further: series mostly up to about 57 µM; nearly all actives have a fitted effect of over 65% in size
VDR inh – Inhibitors of the vitamin D receptor (VDR): qHTS; hit rate 0.93% among 400,000; VDR-SRC2-3 peptide fluorescence polarization, 2 h; AID 504847, 2011; Vitamin D3 receptor (Homo sapiens), P11473; Potency, µM, for inactives: max response, negative = inhibition, usual class: inhibitors
Target sequence (P11473 whole entry, looked up): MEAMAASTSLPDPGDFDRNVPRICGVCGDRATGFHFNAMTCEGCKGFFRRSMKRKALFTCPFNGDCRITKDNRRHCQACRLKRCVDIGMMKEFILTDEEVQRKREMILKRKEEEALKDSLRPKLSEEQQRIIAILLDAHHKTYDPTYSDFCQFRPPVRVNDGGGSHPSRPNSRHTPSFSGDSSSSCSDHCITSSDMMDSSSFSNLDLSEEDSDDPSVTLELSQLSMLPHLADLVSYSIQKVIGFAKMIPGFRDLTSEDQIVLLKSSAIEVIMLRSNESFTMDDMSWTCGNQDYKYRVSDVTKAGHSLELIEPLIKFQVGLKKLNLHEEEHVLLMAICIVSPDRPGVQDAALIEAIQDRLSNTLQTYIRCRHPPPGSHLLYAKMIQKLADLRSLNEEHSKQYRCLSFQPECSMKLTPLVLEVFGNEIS
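After 23 nl compound addition and a short centrifugation, plates sat for 2 hours at ambient temperature; polarization of fluorescence then indicated loss of VDR binding to peptide SRC2-3.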
ALOX12 inh – Primary qHTS assay for inhibitors of human arachidonate 12S-lipoxygenase (ALOX12): Round 2 | Polyunsaturated fatty acid lipoxygenase ALOX12 (Homo sapiens), P18054 | purified 12hLO, xylenol orange hydroperoxide absorbance | Potency, µM (top dose mostly 108 µM), inactives show top-dose activity change, negative = inhibition, usual class: inhibitors | hit rate 1.1% among 580,000 | AID 1671190, 2021
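Hydroperoxide product was detected by ferrous iron/xylenol orange as the 573 to 405 nm absorbance ratio. Arachidonic acid at 40 uM (final) was turned over for 30 min at room temperature by 150 nM human 12hLO, pH 7.0 Hepes buffer, after 15 min compound preincubation.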
Sfp PPTase inh – qHTS Assay for Inhibitors of Bacillus subtilis Sfp phosphopantetheinyl transferase (PPTase). Biochemical Sfp PPTase activity, qHTS. Potency, µM, inactives show largest response in the series, negative = inhibition, most hits filed as inhibitors. hit rate 3.5% among 310,000;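 further: the enzyme is Sfp with the accession as filed and its product quenches rhodamine fluorescence; 0% = enzyme reaction without inhibitor and -100% = no enzyme wells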
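With Hepes-Na pH 7.6 buffer containing 10 mM MgCl2, Sfp (15 nM) modified BHQ-2-YbbR (12.5 uM) using rhodamine-CoA (5 uM). Two reads 30 minutes apart at 525/598 nm yielded each well's rate.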
An asterisk follows results filed as active; u = inconclusive; x = no result given; ! = a repeat was not active; [ ] = remark or other dose. The call rests on the fitted dose curve; in most records, active means well fitted curve in the direction sought with a large enough effect; inconclusive means small, poorly fitted or top-dose-only effect, or another doubt; inactive means no such curve, though single readings can be large; an effect the other way counts as inactive or inconclusive. Unless noted, on the % scale 0 is the no-effect control and ±100 the full control effect; potency means the concentration at half of the fitted maximal effect.

SMILES | PLK1 PBD inh | VDR inh | ALOX12 inh | Sfp PPTase inh
CCCCCCCCCCCCC/C=C/[C@@H](O)[C@@H](N)CO | -9% | -9% | u | 79µM*!
COc1ccc(OCC(=O)NC(=S)NNC(=O)COc2ccc(Br)cc2Cl)cc1 | 24µM* | u | 14µM* | 22µM*
Cc1ccccc1NC(=S)Nc1ccccn1 | u | -7% | u | 56µM*
COc1ccc(Cl)cc1C=CC=Nc1ccccc1O | -13% | 89µM* | u | x
COC(=O)NC1CCS(=O)(=O)C1 (stereo not given) | 0% | 11% | 5% | -17%
CCOC(=O)c1c(C)[nH]c(CCC(=O)NCCCN2CCN(c3cc(Cl)ccc3C)CC2)c1C | x | -4% | u | x
COc1ccc(/C=C2/SC(=S)N(CC(=O)O)C2=O)cc1OCc1ccc(Cl)cc1 | 30µM* | u | -7% | -33%
C[C@@H]1OC(C2CCCCC2)N(C)[C@H]2C[C@H]3c4cc(-c5ccc6c(c5)OCO6)ccc4CCN3C[C@@H]12 (stereo not given in full) | x | x | 39% | x
COc1ccc(C)cc1NC(=O)C(C)N1CCOCC1 (stereo not given) | 2% | 4% | 11µM* | 3%
Cc1ccc(C(=O)NC(=S)NNC(=O)COc2ccc([N+](=O)[O-])cc2)cc1 | u | -17% | u | 71µM*
CC(=O)c1c(C)oc(C)c1CSCc1ccc(C(=O)O)o1 | u | -6% | -17% | 45µM*
c1ccc(-c2nc(N3CCOCC3)c3ccccc3n2)nc1 | -8% | -6% | -1% | 14µM*
CCOC(=O)Cn1nc(C(F)F)c(Br)c1C | -12% | -16% | -4% | 4%
O=C(O)c1cc(-c2ccc(/C=C3/SC(=S)N(Cc4ccccc4)C3=O)o2)ccc1Cl | -5% | -20% | 13µM* | 50µM*
CCN(c1ccccc1)c1cc(C)nc2nc(C)nn12 | -4% | -1% | 415% | 14%
O=C1NC2(CCCCC2)C(=O)N1/N=C/c1ccccc1Br | -4% | -12% | u | 12%
C=CC[C@H]1CC=C[C@H](CC=C)[N+]1(C)C | x | x | 7.1µM*! | x
O=C(Nc1cc(Cl)ccc1O)C1CC(c2ccccc2Cl)=NO1 (stereo not given) | 5% | -8% | u | -5%
O=Cc1cccc(-c2ccc(C(=O)O)o2)c1 | x | x | 3%[12.5 µM] | x
Cc1ccsc1C(=O)N1CCC2(CC1)NC(=O)N(c1ccc(F)cc1)N2 | x | x | 2.2µM* | x
COc1ccc(-n2cc(C(=O)OCc3ccc(Cl)cc3)c3ccccc3c2=O)cc1 | x | 19% | -13% | x
COc1ccc(/C=N/NC(N)=S)cc1OC(=O)c1cccc2ccccc12 | 4% | -7% | 16µM* | 10%
CC1c2cc3c(cc2CCN1C(=O)c1ccc(Br)cc1)OCCCO3 (stereo not given) | -5% | -19% | -9% | -12%
O=C(O)c1ccc(NC(=S)NC(=O)c2ccc(-c3ccc(Br)cc3)o2)cc1 | u | u | 18µM* | 45µM*
O=C(O)c1ccc(-c2sc(Nc3ccccc3)n[n+]2-c2ccc(F)cc2)cc1 | -30% | -6% | x | -14%
SMILES | PLK1 PBD inh | VDR inh | ALOX12 inh | Sfp PPTase inh
NS(=O)(=O)c1ccc(NC(=S)NCC2CCCO2)cc1 (stereo not given) | 24µM* | -19% | u | 45µM*
Cc1ccccc1NC(=O)C1=Cc2sc3c(c2CS1)CCCC3 | x | x | 20µM* | x
CC(=O)NCCNC(=O)C1Cc2c(-c3ccccc3Oc3ccccc3)ccnc2O1 (stereo not given) | -6% | x | 3% | x
Cc1cc(Br)ccc1OCCN1CCCC1 | -12% | -8% | 0% | -25%
c1cncc(-c2ccc3ncnc(NC4CCNCC4)c3c2)c1 | x | -15% | -23% | 15%
CCOC(=O)N/N=C/c1ccc(N(CC)CC)cc1O | 2% | 12% | -2% | -17%
O=C(Nc1ccc(Cl)cc1)NC1CCCCC1Cc1ccco1 (stereo not given) | -8% | -5% | u | 26%
O=c1c(C(c2ccc(O)cc2)c2c(O)nc3n(c2=O)CCCS3)c(O)nc2n1CCCS2 | 12µM* | 50µM* | u | 25µM*
CCOc1ccc(N=C2Sc3nc4ccc(C)cc4cc3CN2CCOC)cc1 | -7% | 3% | 1% | u
O=C(O)c1cc(-c2ccco2)nc2ccccc12 | u | 79µM* | 7.1µM* | 35µM*
CCC(c1ccccc1)C(CC)c1cc(O)c(O)c(O)c1 (stereo not given) | 6µM* | u | u | x
O=C(Cc1ccc(-c2ccccc2)cc1)NCCS(=O)(=O)N1CCN(c2ccccc2F)CC1 | x | 4% | -27% | x

Screening results as filed in PubChem BioAssay.
